Bioassay records from PubChem.
CCHFV vOTU inh = blocks the CCHF virus ovarian tumor domain protease; CCHFV vOTU protease, Pep-AMC fluorescence; inhibition, % at 11.5 µM; 0.55% of 370,000 active; in the data active means inhibition above about 30%; further: 0% = vehicle wells with enzyme and 100% = no enzyme wells
SARS 3CLpro inh = SARS-CoV 3CLpro protease inhibition; P0C6X7; AID 1706; recombinant SARS-CoV 3CLpro, quenched FRET peptide cleavage; 0.14% of 290,000 active; inhibition, % at 6 µM; in the data active means inhibition above about 12%
BJeLR lethal = BJeLR cell viability loss; BJeLR (HRASV12) viability, CellTiter-Glo ATP luminescence, 48 h; inhibition, % (no concentration beside the values); 0.17% of 300,000 active; AID 1554; in the data active means inhibition above about 50%
MazEF act = increases E. coli MazEF RNase cleavage of RNA; P0AE70; FAM/BHQ RNA-DNA oligo cleavage fluorescence, 5 h; activation, % at 20 µM; 0.32% of 350,000 active; in the data active means activation above about 50%
Target sequence (P0AE70 whole entry, looked up): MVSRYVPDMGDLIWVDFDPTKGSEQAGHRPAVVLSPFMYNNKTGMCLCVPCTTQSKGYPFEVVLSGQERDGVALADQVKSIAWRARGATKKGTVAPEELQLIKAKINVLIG
VHR inh abs = blocks human VHR1 dual specificity phosphatase. recombinant VHR phosphatase, pNPP absorbance. inhibition, % at 13.3 µM. 0.52% of 290,000 active. AID 1654; in the data active means inhibition above about 50%
Target sequence (P51452 whole entry, looked up): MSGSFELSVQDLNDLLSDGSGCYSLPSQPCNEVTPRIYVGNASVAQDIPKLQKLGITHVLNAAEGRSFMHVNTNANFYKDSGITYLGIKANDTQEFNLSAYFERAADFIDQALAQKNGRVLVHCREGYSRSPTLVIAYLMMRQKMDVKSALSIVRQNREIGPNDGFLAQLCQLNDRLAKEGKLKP
An asterisk follows results filed as active; · = no result shown; + = active, no number. Only some compounds are listed: those with a hit (about 1.4% of all), similar ones and a draw of the others.

SMILES	CCHFV vOTU inh	SARS 3CLpro inh	BJeLR lethal	MazEF act	VHR inh abs
O=S1(=O)c2ccc(N3CCCC3)cc2Oc2ccccc2CN1Cc1cn(Cc2cccc(F)c2)nn1	-3	·	·	·	·
Cc1nc(SCC(=O)c2cccs2)c2oc3ccccc3c2n1	6	4	-8	-1	56*
COC(=O)c1c(Cl)c2n3ccccc3c(C)c(-c3ccccc3)c-2c1C(=O)OC	14	-9	9	-53	6
CCOC(=O)[C@@]12CN(C(=O)OC(C)(C)C)CC=C1N(Cc1ccc(OC)cc1)C(=O)[C@H]2CC(=O)NCc1ccc(C)o1	8	·	·	·	·
CCOc1ccc(-n2c(COc3ccccc3)nnc2SCC(=O)Nc2ccc(OCc3ccccc3)cc2)cc1	-3	·	·	·	·
Cc1ccc(S(=O)Cc2ccc(C(=O)N3CCN(C(=O)c4ccco4)CC3)o2)cc1 (stereo not drawn)	14	-2	7	9	11
CN(C)CC(=O)N[C@H]1C[C@@H]2O[C@H](CO)CC[C@@H]2O[C@@H]1CCc1ccc(-c2ccc(F)cc2)cc1	14	·	·	·	·
COc1ccc(N/C=C2/Sc3ccccc3NC2=O)cc1	-6	-1	0	6	1
CC(C(=O)N/N=C/c1ccc(N(C)C)c(Br)c1)N(c1ccccc1)S(C)(=O)=O (stereo not drawn)	16	-1	10	4	50*
COc1cc(CNCCc2c[nH]c3ccccc23)cc(OC)c1OC	-3	·	·	-4	·
COc1ccc(NC(=O)CN2CCN(CC(=O)Nc3ccccc3Cl)CC2)cc1Cl	6	0	13	0	51*
Oc1ccc(Nc2nc(-c3ccc(O)cc3)cs2)cc1	1	-6	-16	78*	10
C=C(C)CN1C(=O)C2(OCCO2)c2cc(Br)ccc21	-11	·	-6	12	·
CC1=CC(=O)C=C(C)C1=NOc1ccccc1[N+](=O)[O-]	13	6	51*	12	9
Cc1cc(/C=C(\C#N)C(=O)NCc2ccccc2)cc(C)c1O	0	0	-12	-2	52*
O=C(c1ccccc1)c1cc([N+](=O)[O-])ccc1N1CCOCC1	3	-1	50	-1	18
CC(C)c1cc(C(C)C)c(S(=O)(=O)N2CCCC(C(=O)NCc3cccs3)C2)c(C(C)C)c1 (stereo not drawn)	18	·	·	·	·
COc1ccc(-c2cc(C(F)(F)F)c3c(N)c(C(=O)NCCSC)sc3n2)cc1	14	1	-6	618*	54*
O=C1Cc2ccccc2C(c2ccccc2)N1 (stereo not drawn)	-6	3	1	4	-6
C#CCN1CC(N(C)CCO)CS1(=O)=O (stereo not drawn)	-3	·	·	·	·
CCN(CC)C(=O)CC[C@@H]1CC[C@]2(CCCN(C(=O)c3ccccc3)C2)O1	-2	·	·	·	·
Cc1nn(-c2cccc(Cl)c2)c(Cl)c1/C=N/NC(=O)c1cccs1	8	4	13	21	54*
O=Cc1ccc(O)c2ncccc12	·	4	64*	0	28
Cc1ccc(C(=O)Nc2nnc(CC(=O)N/N=C/c3ccncc3)s2)cc1	-13	-6	0	15	1
CCCCCNC(=O)CCCCn1c(=O)[nH]c2cc(OCC)c(OCC)cc2c1=O	-12	-6	-5	-1	51*
SMILES	CCHFV vOTU inh	SARS 3CLpro inh	BJeLR lethal	MazEF act	VHR inh abs
CC(C)(C)CSc1nnc(-c2cccnc2)n1Cc1ccccc1	-2	·	·	·	·
O=C(Nc1ccc(F)cc1)OCc1cn(Cc2ccccc2F)nn1	-4	·	·	·	·
O=C(NCc1cccc(F)c1)c1cccc2c1C(=O)c1ccc(N3CCCC3)cc1S2(=O)=O	·	·	·	-483	·
CCCCCCCCN1C(=O)[C@@H](CC(=O)N2CCC(c3ccccc3)CC2)C[C@@]2(C(=O)OC)C1=C[C@H](C(C)C)O[C@@H]2C1CC1	19	·	·	·	·
COc1ccc2nc(C)cc(N/N=C/c3ccc(F)cc3)c2c1	-12	-23	93*	8	9
COc1ccc(/C=N/Nc2ccc([N+](=O)[O-])cc2S(=O)(=O)N2CCN(C)CC2)cc1	-16	1	4	166*	5
O=C(Nc1cccc([N+](=O)[O-])c1)Nc1ccc2c(c1)CCC2	11	9	1	84*	18
Cc1nc(SCC(=O)Nc2ccc3c(c2)OCCO3)c2oc3ccccc3c2n1	-15	4	-10	54*	25
CC1CN(C(=O)CCC(=O)NCCCN2C(C)CCCC2C)c2ccccc2O1 (stereo not drawn)	-4	-7	3	13	53*
Nc1ccc2nc(CCCCc3nc4ccccc4[nH]3)[nH]c2c1	-7	0	-1	-1	52*
CCn1c(SCC(=O)Nc2ccc(C(=O)OC)cc2)nnc1-c1cccc(Cl)c1	3	·	·	·	·
O=[N+]([O-])c1cc(/C=N/O)ccc1SCc1ccccc1Cl	3	3	13	10	53*
O=C(CN(CCc1ccccc1)S(=O)(=O)c1ccc(Cl)s1)N1CCOCC1	1	·	·	·	·
CCOCCOC(=O)c1[nH]c2c(c1C)C(=O)CC(c1ccccc1)C2 (stereo not drawn)	-9	0	53*	8	-14
COc1ccc(C(=O)c2ccccc2)c2c(O)ccc(C(=O)c3ccccc3)c12	5	1	7	-1	19
N#CC1CC(c2ccc([N+](=O)[O-])cc2)=NN1c1ccc([N+](=O)[O-])cc1 (stereo not drawn)	14	-3	-11	563*	18
CCOC(=O)C1=CN(Cc2cccc(F)c2)S(=O)(=O)N(C)C1c1cccc(OC)c1 (stereo not drawn)	5	·	·	50*	·
COc1ccccc1-n1cc(C(=O)NCC(=O)N2CCN(c3ccccc3)CC2)c2ccccc2c1=O	6	2	-1	3	51*
CCN(CC)c1ccc2cc(C(=O)NNC(=O)c3ccc(S(=O)(=O)N4CCCCC4)cc3)c(=O)oc2c1	-5	2	-6	75*	-2
COC(=O)[C@]12C[C@H](CC(=O)NCc3ccc(OC)c(OC)c3)C(=O)N(Cc3ccccc3)C1=C[C@H](COCc1ccccc1)O[C@@H]2C	-1	·	·	·	·
CCCC(CCC)c1nnc(NC(=O)c2ccco2)s1	-8	6	2	0	60*
COCc1ccc(CN2CCC(N3CCC(C(=O)N4CCCC4)CC3)CC2)o1	5	3	1	0	52*
CCC(c1ccc(OC)cc1)c1cn(C)c2ccccc12 (stereo not drawn)	3	·	·	·	·
COc1ccc2[nH]c3c(C)c4ccncc4c(C)c3c2c1	12	-12	101*	-11	2
O=C(c1cccnc1)N1CCc2ccccc2C1	9	1	-8	-14	51*
